PMP22 txn: modulators of PMP22 gene transcription in S16 Schwann cells | Potency, µM (series often up to 57.5 µM), for inactives: at the highest dose activity change, negative = inhibition, actives largely listed as inhibitors | AID 1508649 | actives 2% (n = 43,000) | S16 Pmp22-F2sN Schwann cells, FLuc/NLuc coincidence luminescence, 24 h; active = clear falling dose curves in both reporters; inconclusive = both reporters move, but less clearly or upward; inactive = either reporter flat; the % is the NLuc reporter signal; also: potency is read from the fitted curve at half-maximal effect; % is scaled to controls: 0 for no effect and ±100 for the full control effect
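S16 Schwann cells carrying FLuc/NLuc coincidence reporter in the Pmp22 3' UTR treated with compound 24 h at 37C; FLuc then NLuc luminescence read sequentially by dual-luciferase reagents.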
GALC G270D act: enhancers of human galactocerebrosidase G270D mutant activity in cells | 145M-Twi-hGALC-G270D cells, HMU-beta-Gal fluorescence, 48 h | P54803 | actives 0.1% (n = 45,000) | Potency, µM (series often up to 57.5 µM), most hits filed as activators | AID 1159614; also: potency is read from the fitted curve at half-maximal effect; 0% is about no effect; nearly all actives have a fitted effect of over 65% in size
Target sequence (P54803 whole entry G286D): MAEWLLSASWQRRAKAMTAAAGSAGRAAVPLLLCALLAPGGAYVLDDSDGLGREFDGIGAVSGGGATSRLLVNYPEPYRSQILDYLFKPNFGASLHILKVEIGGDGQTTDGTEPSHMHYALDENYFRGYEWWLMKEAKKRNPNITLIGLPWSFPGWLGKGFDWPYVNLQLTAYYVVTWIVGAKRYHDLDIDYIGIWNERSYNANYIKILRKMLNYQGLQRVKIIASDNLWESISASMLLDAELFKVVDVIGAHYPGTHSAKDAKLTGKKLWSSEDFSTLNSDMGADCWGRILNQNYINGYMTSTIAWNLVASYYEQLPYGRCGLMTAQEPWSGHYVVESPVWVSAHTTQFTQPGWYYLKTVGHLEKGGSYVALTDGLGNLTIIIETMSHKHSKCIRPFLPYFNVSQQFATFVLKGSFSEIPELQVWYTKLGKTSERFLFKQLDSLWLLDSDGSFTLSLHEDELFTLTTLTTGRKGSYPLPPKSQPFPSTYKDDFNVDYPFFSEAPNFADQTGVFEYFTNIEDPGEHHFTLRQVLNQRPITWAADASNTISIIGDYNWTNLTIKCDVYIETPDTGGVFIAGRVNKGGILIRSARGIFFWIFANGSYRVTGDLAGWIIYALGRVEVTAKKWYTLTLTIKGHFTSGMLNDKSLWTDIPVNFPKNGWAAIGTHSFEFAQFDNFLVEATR
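qHTS, 1536-well; 145M-Twi-hGALC-G270D cells (WT line also made) in DMEM/F12 + 10% FBS; compound incubation on live cells; HMU-β-gal 0.1 mM final, pH 5.2, NaTC; carbonate stop; fluorescence increase = enhanced residual activity.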
OvCa metastasis: inhibitors of ovarian cancer cell adhesion and invasion in omental model; SKOV3ip1-GFP adhesion/invasion on 3D omental model, fluorescence; Potency, µM (titrated, usually from 45.8 µM), for inactives: at the top dose activity change, negative = inhibition, usual class: inhibitors; actives 0.1% (n = 46,000); AID 1963576;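 also: potency is read from the fitted curve at half-maximal effect; plate controls were DMSO wells for no effect and tomatine positive control wells for full effect; nearly all actives have a fitted effect of over 65% in size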
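A 3D layer of primary human omental fibroblasts, mesothelial cells, fibronectin and collagen I, grown 48 hr, received SKOV3ip1-GFP cells in serum-free medium plus compounds at 0.36-46 umol/L. After 2 hr RT and 16 hr 37 C, fixed adherent GFP cells were counted; normalized to DMSO and tomatine.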
S16 viability: toxic to S16 Pmp22-F2sN Schwann cells; S16 Pmp22-F2sN Schwann cells viability, CellTiter-Glo, 24 h; Potency, µM (series often up to 57.5 µM), for the others: top-dose activity change, negative = cytotoxicity, usual class: cytotoxic; actives 0.48% (n = 43,000); also: potency is read from the fitted curve at half-maximal effect; % is scaled to controls: 0 for no effect and ±100 for the full control effect; nearly all actives have a fitted effect of over 65% in size
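Viability was measured by CellTiter-Glo luminescence (15 min, room temperature). This followed 24 h at 37 °C of compound exposure (23 nL pin transfer) in S16 Pmp22-F2sN Schwann cells, 500-1,000 per well.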
mTORC1 inh: inhibitors of mTORC1 signaling in Tsc2-/- p53-/- MEF cells. Tsc2-/- p53-/- MEF, phospho-rpS6 immunofluorescence/PI, 24 h. Potency, µM (series often up to 38.3 µM), for inactives: top-dose activity change, negative = inhibition, hits mostly inhibitors. actives 0.78% (n = 44,000). AID 493208;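 also: potency is read from the fitted curve at half-maximal effect; plate controls were DMSO for no effect and rapamycin for full effect; nearly all actives have a fitted effect of over 50% in size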
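Readout is phospho-S6 Alexa 488 signal normalized to PI per well, reported as % active cells with thresholds set from rapamycin (7.5 nM) and DMSO controls. Cells: Tsc2-/-, p53-/- MEFs, 24 hrs compound at 37 C; PI cell number serves as viability.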
NLuc saturating: NanoLuc enzyme inhibition artifact for PMP22 screen; shares compounds with PMP22 txn; Secreted NLuc enzyme (filtered S16 cell medium), Nano-Glo luminescence; Potency, µM (series often up to 57.5 µM), without a hit: at the top dose activity change, negative = inhibition, hits mostly inhibitors; actives 4% (n = 690); AID 1508638; also: potency is read from the fitted curve at half-maximal effect; % is scaled to controls: 0 for no effect and ±100 for the full control effect
NLuc Km counter: inhibits NanoLuc under Km conditions, PMP22 counter-screen. shares compounds with PMP22 txn. secreted NLuc enzyme, coelenterazine luminescence, Km conditions. Potency, µM (titrated, usually from 57.5 µM), for the others: top-dose activity change, negative = inhibition, hits mostly inhibitors. actives 5% (n = 690); also: potency is read from the fitted curve at half-maximal effect; % is scaled to controls: 0 for no effect and ±100 for the full control effect
FLuc counter: firefly luciferase enzyme inhibition artifact for PMP22 screen. AID 1508640. purified P. pyralis FLuc, luminescence, 10 min. 690 tested, under 10 active. Potency, µM (titrated, usually from 57.5 µM), inactives show top-dose activity, negative = inhibition, usual class: inhibitors. shares compounds with PMP22 txn; also: % of control where 0% means no effect
S16 viab conf: S16 Schwann cell cytotoxicity, confirmatory; actives 7% (n = 690); shares compounds with PMP22 txn; S16 Schwann cells viability, CellTiter-Glo ATP luminescence, 24 h; AID 1508641; Potency, µM (series often up to 57.5 µM), for inactives: at the top dose activity change, negative = viability loss, usual class: cytotoxic; also: potency is read from the fitted curve at half-maximal effect; % is scaled to controls: 0 for no effect and ±100 for the full control effect
PMP22 txn conf: PMP22 transcription modulation, confirmatory | actives 22% (n = 690) | shares compounds with PMP22 txn | Potency, µM (titrated, usually from 57.5 µM), for inactives: top-dose activity change, negative = inhibition, actives largely listed as inhibitors | S16 Schwann cells Pmp22-F2sN, dual luciferase, 24 h | AID 1508646; active = clear falling dose curves in both reporters; inconclusive = both reporters move, but less clearly or upward; inactive = either reporter flat; the % is the FLuc reporter signal; also: potency is read from the fitted curve at half-maximal effect
PMP22 HiBiT cnf: confirmation of modulators of rat PMP22 protein expression; shares compounds with PMP22 txn; S16 Schwann cells Pmp22-HiBiT, luminescence, 48 h; Potency, µM (top dose mostly 27.9 µM), inactives show at the top dose activity change, negative = inhibition, actives largely listed as inhibitors; 95 tested, under 10 active
Numbers without * were called inactive; i = inactive; ? = inconclusive; / = no result given; [ ] = dose if it differs, or a comment. Compounds with a hit are over-represented: about 2.6% of the library has one in this group of screens. Unless noted, calls follow the shape of the dose curve; as a rule, active = well fitted curve in the direction sought with a large enough effect; inconclusive = small, poorly fitted or top-dose-only effect, or another doubt; inactive = no such curve, though single readings can be large; an effect the other way counts as inactive or inconclusive.

SMILES	PMP22 txn	GALC G270D act	OvCa metastasis	S16 viability	mTORC1 inh	NLuc saturating	NLuc Km counter	FLuc counter	S16 viab conf	PMP22 txn conf	others
CCc1nn2c(=O)cc(COC(=O)c3ccccc3NC(=O)COc3ccccc3C)nc2s1	-29%	i	-38%	40%	0%	/	/	/	/	/
CC(=O)Nc1nc(C)c(-c2ccc(Cl)c(S(=O)(=O)NCCO)c2)s1	/	/	-13%	/	/	/	/	/	/	/
CCC1=Nc2cc(C(=O)NCCCOC)ccc2Sc2ccc(Br)cc21	1.3µM*	i	i	1%	?	-11%	-5%	8%	?	?	PMP22 HiBiT cnf=?
CCOc1ccc(OCC)c(NC(=O)c2nnn(CC(=O)Nc3cc(Cl)ccc3OC)c2N)c1	11µM*	i	?	14%	-17%	-4%	7%	7%	?	14µM*
CCc1ccccc1Nc1nn2c(=O)c3ccc(C(=O)NCc4ccc(C)cc4)cc3nc2s1	?	i	i	-3%	-12%	/	/	/	/	/
Cc1ccc(CN2C(=O)c3ccccc3Sc3ccc(C(=O)NC4CCCC4)cc32)cc1	-3%	i	-2%	0%	14%	/	/	/	/	/
O=C(CSc1c2c(nc3ccc(Cl)cc13)CCCC2)NCc1ccccc1Cl	11µM*	i	i	22µM*	-2%	?	?	-1%	27%	?
O=C1CC(c2ccccc2)Cc2[nH]c(=O)c(-c3nc(-c4ccc(Cl)c(Cl)c4)cs3)cc21 (centres undefined)	-7%	i	-6%	?	-2%	/	/	/	/	/
CCN1CCOC(=O)C1CC(=O)Nc1ccc(C(C)=O)cc1 (centres undefined)	?	i	6%	20%	?	/	/	/	/	/
CCOC(=O)COc1ccc(C)cc1C(=O)c1ccn2nc(-c3ccc(F)cc3)cc2n1	18µM*	i	i	24%	-2%	-10%	?	6%	11%	?
Cc1c(/C=C(\C#N)C(=O)Nc2cccc(Cl)c2)c2ccccc2n1Cc1ccccc1Cl	?	i	-2%	-13%	22%	-7%	-3%	-5%	6%	-14%
Cc1cccc(CS(=O)(=O)c2ncc(Cl)c(C(=O)Nc3nc4ccc(F)cc4s3)n2)c1	6.5µM*	i	i	?	?	?	?	-5%	?	10µM*	PMP22 HiBiT cnf=?
CCN1CCN(c2ccc(Nc3cc(N(C)C(=O)Nc4c(Cl)c(OC)cc(OC)c4Cl)ncn3)cc2)CC1	/	/	2%	/	/	/	/	/	/	/
COc1ccc(OCC(=O)Nc2ccc(-c3nc4cc(C)c(C)cc4o3)cc2)cc1	-3%	i	-9%	7%	-1%	/	/	/	/	/
Fc1ccc(Nc2c3c(nc4ccccc24)CCC3)cc1	14µM*	i	-7%	-4%	-14%	?	7%	10%	-20%	18µM*
CCOC(=O)c1ccc(N2C(=O)c3[nH]nc(-c4ccc(C)cc4)c3C2c2ccc(O)c(OCC)c2)cc1 (centres undefined)	13µM*	i	0%	-20%	1%	-12%	-13%	-3%	?	?	PMP22 HiBiT cnf=-17%
CCCNC(=O)[C@H]1O[C@H]1C(=O)N[C@H](C(=O)N1CCC[C@@H]1C(=O)OC)C(C)CC (some centres undefined)	/	/	-12%	/	/	/	/	/	/	/
CC[C@H](CC[C@@H](C)[C@H]1CC[C@H]2[C@@H]3CC=C4C[C@@H](O)CC[C@]4(C)[C@@H]3CC[C@]12C)C(C)C	/	/	-10%	/	/	/	/	/	/	/
COc1ccc(-c2ccc3c(N4CCOC[C@H]4C)nc(N4CCOC[C@H]4C)nc3n2)cc1CO	/	/	-15%	/	/	/	/	/	/	/
CCOc1ccccc1NC(=O)c1cnn2c(C(F)F)cc(-c3ccccc3)nc12	11µM*	i	4%	25%	-18%	-6%	2%	2%	17%	?
COc1ccc(-n2nc3c(N4CCCC(C(=O)NCCc5ccccc5C)C4)nnc(C)c3c2C)cc1 (centres undefined)	18µM*	i	-24%	?	-5%	?	-2%	10%	?	?
COc1ccc2nc(NC(=O)c3nc(SCc4cccc(C)c4)ncc3Cl)sc2c1	10µM*	i	i	4%	3%	-9%	5%	5%	?	?
COc1ccc2c3n(c(=NC(=O)c4cccnc4)nc2c1OC)CCN3	/	/	-8%	/	/	/	/	/	/	/
C[C@H](CCC(=O)O)[C@H]1CC[C@H]2[C@H]3[C@@H](CC[C@]12C)[C@@]1(C)CC[C@@H](O)C[C@H]1C[C@@H]3O	/	/	1%	/	/	/	/	/	/	/
COc1cccc(-c2cc(C(=O)Nc3cc(OC)c(OC)c(OC)c3)on2)c1	3.9µM*	i	?	?	-1%	?	11µM*	-13%	-6%	18µM*
Nc1ccc(C(=O)N2CC3CC(CN(Cc4ccccc4)C3)C2)cc1	/	i	/	/	/	/	/	/	/	/
CCn1c(C(=O)N(C2CC2)C2CC2)cc2c3c(ncn3C)c(Nc3cc(C)n(C)n3)nc21	/	/	-5%	/	/	/	/	/	/	/
CO[C@@H]1C(N(C)C(=O)c2ccccc2)C[C@H]2O[C@]1(C)n1c3ccccc3c3c4c(c5c6ccccc6n2c5c31)C(=O)NC4=O (some centres undefined)	/	/	-8%	/	/	/	/	/	/	/

Source: PubChem BioAssay
